Laboratory results taken from publication PMC5540273 (PLoS ONE, 2017).

Legend:
Conditions in all cases: concentration: 1 μM, replicates: in singlicate; n = 1
EPHA2 = system: EPHA2
EPHA3 = system: EPHA3
EPHA4 = system: EPHA4
EPHA5 = system: EPHA5
EPHA6 = system: EPHA6
EPHA7 = system: EPHA7
EPHA8 = system: EPHA8
EPHB1 = system: EPHB1
EPHB2 = system: EPHB2
EPHB3 = system: EPHB3
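Note: KINOMEscan kinase panel screen.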

| SMILES | %Inh (EPHA2) | %Inh (EPHA3) | %Inh (EPHA4) | %Inh (EPHA5) | %Inh (EPHA6) | %Inh (EPHA7) | %Inh (EPHA8) | %Inh (EPHB1) | %Inh (EPHB2) | %Inh (EPHB3) |
| --- | --- | --- | --- | --- | --- | --- | --- | --- | --- | --- |
| COc1ccc2cc(-c3nc(-c4ccccc4C(C)C)[nH]c3-c3ccncc3)ccc2c1 [SB-660566] | 0% | 0% | 25% | 0% | 30% | 15% | 13% | 4% | 15% | 28% |
| CNc1cc(-c2ccc3c(N)n[nH]c3c2)nc(N)n1 [GSK2224810] | 0% | 27% | 0% | 0% | 0% | 0% | 0% | 23% | 0% | 4% |
| Cc1ccc(-c2nc(Nc3ccncc3)c3ccccc3n2)s1 [GSK189015] | 28% | 0% | 23% | 100% | 30% | 22% | 26% | 24% | 0% | 37% |
| CNc1nc(-c2ccc3c(N)n[nH]c3c2)cc(N2C[C@@H](C(=O)Nc3ccccc3)CC[C@H]2C)n1 [GSK2298859] | 0% | 18% | 8% | 0% | 0% | 1% | 5% | 0% | 0% | 9% |
| COc1ccc(Nc2nccc(N3CCC(NC(=O)C(C)c4ccc(Cl)cc4)C3)n2)cc1 (centres unmarked) [GSK1379735] | 25% | 9% | 14% | 0% | 11% | 18% | 17% | 13% | 0% | 9% |
| COC(=O)c1cccc(NC(=O)NC2CCN(c3ccnc(Nc4ccc(OC)cc4)n3)C2)c1 (centres unmarked) [GSK1379746] | 6% | 0% | 4% | 0% | 0% | 3% | 12% | 21% | 8% | 5% |
| Fc1ccc(-c2nc[nH]c2-c2ccncc2)cc1 [SB-217360] | 0% | 9% | 4% | 0% | 1% | 0% | 5% | 1% | 0% | 0% |
| Cc1ccccc1Cn1ccn2c(=O)cc(N3CCOCC3)nc12 [GSK2269905] | 4% | 0% | 19% | 0% | 14% | 0% | 11% | 10% | 0% | 20% |
| CC(C)c1ccc(O)cc1Nc1ccnc2ccc(C(F)(F)F)cc12 [GW482059] | 0% | 0% | 19% | 0% | 20% | 0% | 3% | 9% | 0% | 13% |
| CNCc1ccc2nc(NC(=O)c3ccc(C(C)(C)C)cc3)cn2c1 | 3% | 0% | 0% | 3% | 0% | 0% | 0% | 0% | 5% | 0% |
| O=C(Nc1n[nH]c2cc(-c3ccsc3)ccc12)C1CC1 [SB-732932] | 0% | 13% | 0% | 3% | 6% | 0% | 0% | 0% | 0% | 7% |
| CC(=O)c1c(C)c2cnc(Nc3ccn(C)n3)nc2n(C2CCCC2)c1=O | 0% | 0% | 0% | 0% | 0% | 0% | 0% | 0% | 15% | 0% |
| COc1ccc(Nc2nccc(N3CCC(NC(=O)c4cc5ccccc5s4)C3)n2)cc1 (centres unmarked) [GSK1379738] | 0% | 0% | 8% | 0% | 1% | 7% | 13% | 20% | 12% | 11% |
| Cn1cncc1C(=O)NC1CCN(c2ccnc(Nc3ccc(F)cc3)n2)C1 (centres unmarked) [GSK1379717] | 0% | 0% | 0% | 0% | 0% | 3% | 4% | 7% | 0% | 0% |
| COc1ccc(CSc2nnc(-c3ccc4nccn4c3)o2)cc1C(F)(F)F | 7% | 8% | 11% | 10% | 9% | 15% | 16% | 17% | 0% | 7% |
| CNc1nc(-c2ccc3c(N)n[nH]c3c2)cc(N2C[C@@H](C(=O)NC3CCCCC3)OC[C@H]2C)n1 [GSK2375584] | 0% | 0% | 8% | 0% | 1% | 8% | 13% | 7% | 0% | 11% |
| COc1cccc(CNC(=O)NC2CCN(c3ccnc(Nc4ccc(F)cc4)n3)C2)c1 (centres unmarked) [GSK1379723] | 2% | 0% | 0% | 0% | 0% | 1% | 15% | 0% | 0% | 5% |
